Test results: PubChem BioAssay (Tox21)
Results filed as inconclusive are left out. Where a call stands in place of a potency, no number is given. A number with no mark means an inactive call. Activity calls are given as the source filed them. Calls come from the whole dose curve; as a rule, active = well fitted inhibition curve with a large enough effect in the repeat runs; inconclusive = weak or mixed curves; inactive = no such curve, though single readings can be large or run the other way.

molecular target: Cytochrome P450 2C9 (Homo sapiens) (UniProt P11712); test: Cytochrome P450 Family 2 Subfamily C Member 9 (CYP2C9) small molecule antagonists: luciferase reporter qHTS assay (AID 1671198); conditions: P450-Glo CYP2C9 enzyme assay, luciferin luminescence; series mostly up to 115 µM
Procedure, shortened: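 Enzyme-substrate mix preincubated with compound 10 min at room temperature; reaction started with NADPH regeneration solution, 1 h 37C. Luminescent luciferin product read after 20 min detection reagent.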
Note: nearly all actives have a fitted effect of over 50% in size.
Potency is the fitted concentration of half-maximal effect.

Sequence of Cytochrome P450 2C9 (Homo sapiens) (P11712 whole entry, looked up): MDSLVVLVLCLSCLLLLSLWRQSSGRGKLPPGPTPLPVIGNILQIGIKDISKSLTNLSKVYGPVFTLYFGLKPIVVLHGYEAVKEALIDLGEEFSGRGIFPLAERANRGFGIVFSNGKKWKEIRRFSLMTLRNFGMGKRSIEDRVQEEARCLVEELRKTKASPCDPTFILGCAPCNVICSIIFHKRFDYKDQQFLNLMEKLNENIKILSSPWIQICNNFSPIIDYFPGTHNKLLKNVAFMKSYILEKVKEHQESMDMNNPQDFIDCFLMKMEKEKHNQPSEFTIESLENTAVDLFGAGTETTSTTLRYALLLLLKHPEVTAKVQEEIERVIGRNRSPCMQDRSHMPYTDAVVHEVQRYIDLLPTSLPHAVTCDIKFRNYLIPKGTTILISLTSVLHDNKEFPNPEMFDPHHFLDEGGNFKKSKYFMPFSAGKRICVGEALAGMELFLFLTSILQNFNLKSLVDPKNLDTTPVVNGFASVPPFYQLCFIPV

Compound | Potency | activity change, negative = inhibition
Cc1ccccc1C#N | inactive | 
COC(=O)c1ccc(NC(C)=O)cc1OC | inactive | 
CCOC(=O)c1ccc(N(C)C)cc1 | 31.7 µM (active) | 
O=C(O)CCCCCCCCCC(=O)O | inactive | 
CC(C)(C)NCC(O)COc1cccc2c1CCC(=O)N2 (configuration not stated) | inactive | 
O=C(O)Cc1ccccc1Oc1ccc(Cl)cc1Cl | 38.9 µM (active) | 
Clc1cc(Cl)c(Cl)c(Cl)c1Cl | inactive | 
CCCCCCCCCCCCCCCCN(C)C |  | -0.0403% [at 10.5 µM]
CCOC(=O)CC | inactive | 
Cc1ccc2cccnc2c1 | inactive | 
CC(O)C(CO)C(C)O (configuration not stated) | inactive | 
C[Si](C)(C)O[Si](O)(O)O | inactive | 
CCCCCCC(=O)c1ccccc1 | inactive | 
CCCCC(CC)COC(=O)CC#N (configuration not stated) | 31.7 µM (active) | 
CC(C)C[P+](C)(CC(C)C)CC(C)C | inactive | 
CC(=O)c1ccc(O)c(C(N)=O)c1 | inactive | 
CC(=O)OC/C=C(/C)CCC=C(C)C | inactive | 
C=CC(=O)CC | inactive | 
COCCCOc1cc(C[C@@H](C[C@H](N)[C@@H](O)C[C@H](C(=O)NCC(C)(C)C(N)=O)C(C)C)C(C)C)ccc1OC | inactive | 
CCCc1ccc(O)c(OC)c1 | inactive | 
C/C(Cl)=C/CCl | inactive | 

molecular target: Cytochrome P450 1A2 (Homo sapiens) (UniProt P05177); test: Cytochrome P450 Family 1 Subfamily A Member 2 (CYP1A2) small molecule antagonists: luciferase reporter qHTS assay (AID 1671199); conditions: P450-Glo CYP1A2 enzyme, luciferin luminescence, 1 h; series mostly up to 115 µM
Procedure, shortened: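 Human CYP1A2 activity measured with a P450-Glo proluciferin substrate; compounds in DMSO preincubated 10 min at room temperature with enzyme-substrate mix, then NADPH regeneration system added for 1 h. Luciferin detection reagent, 20 min, luminescence read.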

Sequence of Cytochrome P450 1A2 (Homo sapiens) (P05177 whole entry, looked up): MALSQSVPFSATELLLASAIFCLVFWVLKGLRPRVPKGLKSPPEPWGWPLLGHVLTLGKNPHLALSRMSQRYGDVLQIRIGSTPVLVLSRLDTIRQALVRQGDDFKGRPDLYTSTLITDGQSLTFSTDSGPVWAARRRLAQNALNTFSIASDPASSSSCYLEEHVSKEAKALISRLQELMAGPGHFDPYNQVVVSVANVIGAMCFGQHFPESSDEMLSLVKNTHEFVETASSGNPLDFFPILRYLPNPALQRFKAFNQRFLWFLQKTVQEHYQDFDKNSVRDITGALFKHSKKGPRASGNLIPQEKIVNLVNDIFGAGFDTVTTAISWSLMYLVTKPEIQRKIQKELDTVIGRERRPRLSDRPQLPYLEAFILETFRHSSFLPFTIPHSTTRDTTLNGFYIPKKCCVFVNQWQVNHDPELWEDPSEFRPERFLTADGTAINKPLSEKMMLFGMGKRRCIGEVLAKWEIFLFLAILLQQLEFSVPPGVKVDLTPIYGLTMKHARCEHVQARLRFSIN

Compound | Potency | activity change, negative = inhibition
CC(=O)Nc1ccc(S(=O)(=O)Nc2cc(C)on2)cc1 | inactive | 
Cc1cc2c(cc1CC(=O)c1sccc1S(=O)(=O)Nc1onc(C)c1Cl)OCO2 | 3.23 µM (active) | 
Cc1ccc(Br)cc1 | inactive | 
CCCC(=O)OC | inactive | 
c1coc(Cn2cccc2)c1 | inactive | 
CCOC(=O)[C@H](CCc1ccccc1)N[C@H]1CS[C@H](c2cccs2)CN(CC(=O)O)C1=O | inactive | 
Cc1cc(O)c(Cl)cc1C | 25.2 µM (active) | 
NNC(=O)OCc1ccccc1 | 15.9 µM (active) | 
CO/N=C(\C(=O)O)c1csc(NC(=O)CCl)n1 | inactive | 
COC(C)(C)CC(C)=O | inactive | 
Cc1ccccc1C#N | inactive | 
COC(=O)c1ccc(NC(C)=O)cc1OC | 11.5 µM (active) | 
CCOC(=O)c1ccc(N(C)C)cc1 | 5.03 µM (active) | 
O=C(O)CCCCCCCCCC(=O)O | inactive | 
O=C(O)Cc1ccccc1Oc1ccc(Cl)cc1Cl | inactive | 
Clc1cc(Cl)c(Cl)c(Cl)c1Cl | inactive | 

Compound | Potency | activity change, negative = inhibition
CCCCCCCCCCCCCCCCN(C)C |  | -22.3% [at 10.5 µM]
CCOC(=O)CC | inactive | 
Cc1ccc2cccnc2c1 | 39.6 µM (active) | 
CC(O)C(CO)C(C)O (configuration not stated) | 32.1 µM (active) | 
C[Si](C)(C)O[Si](O)(O)O | inactive | 
CCCCCCC(=O)c1ccccc1 | 50.2 µM (active) | 
CCCCC(CC)COC(=O)CC#N (configuration not stated) | 35.6 µM (active) | 
Cc1cc(C)c(N)c(Cl)c1 | 2.83 µM (active) | 
CC(=O)c1ccc(O)c(C(N)=O)c1 | inactive | 
CC(=O)OC/C=C(/C)CCC=C(C)C | inactive | 
C=CC(=O)CC | inactive | 
COCCCOc1cc(C[C@@H](C[C@H](N)[C@@H](O)C[C@H](C(=O)NCC(C)(C)C(N)=O)C(C)C)C(C)C)ccc1OC | inactive | 
CCCc1ccc(O)c(OC)c1 | 31.7 µM (active) | 
C/C=C/C(=O)CCCC | inactive | 
C/C(Cl)=C/CCl | inactive | 
